High-throughput results from PubChem BioAssay.
In the library only some 1.6% were active in any assay of this set; here they are far more common.
FUS yeast rescue: FUS proteinopathy suppression in yeast. S. cerevisiae FUS-expressing, growth rescue, OD600, 24 h. Potency, µM (titrated, usually from 76.6 µM), actives largely listed as activators. 390,000 compounds, 0.24% hits. AID 1347120;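 also: plate controls were DMSO vehicle for no effect and reference control for full effect; nearly all actives have a fitted effect of over 55% in size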
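Toxicity suppression screen in FUS-yeast. Cells induced with 2% galactose, starting OD 0.005, treated 24hr at 30C with compounds at multiple final concentrations; growth by OD600.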
gsp agonist: agonists of gsp mutant (McCune-Albright syndrome). 340,000 compounds, 0.13% hits. AID 624287. Potency, µM (doses to about 76.9 µM), without a hit: at the highest dose activation (cAMP increase), actives largely listed as activators. gsp mutant cells, cAMP HTRF, 30 min; active = well fitted activation curve with a large enough effect; inconclusive = small, poorly fitted or top-dose-only effect, or another doubt; inactive = no such curve, though single readings can be large or run the other way; cell line not stated here;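 also: phosphodiesterase inhibitor Ro 20-1724 added with compounds to block cAMP breakdown; nearly all actives have a fitted effect of over 60% in size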
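Cells in DMEM/10% FBS with G418 were pretreated with compounds in DMSO plus […] (300 uM stock) for 30 min at 37C. cAMP was measured by HTRF (cAMP-d2 plus anti-cAMP antibody-K) after 30 min at room temperature.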
gsp antag: antagonizes gsp, the McCune-Albright syndrome mutation. Potency, µM (top dose mostly 76.9 µM), without a hit: at the top dose activity change, negative = inhibition, usual class: inhibitors. 340,000 compounds, 0.4% hits. gsp-mutant cells, cAMP HTRF, 30 min; calls by dose curve; cell line not stated here;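 also: intracellular cAMP measured with PDE inhibitor Ro 20-1724 present during compound exposure; % is scaled to controls: 0 for no effect and ±100 for the full control effect; nearly all actives have a fitted effect of over 65% in size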
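HTRF cAMP measurement after 30 min RT detection following 30 min, 37C compound treatment alongside […] (added as 300 uM solution) in G418-selected cells seeded at 2000/well and grown 16–24 h.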
Mito fusion yeast: inhibitors of mitochondrial division or activators of mitochondrial fusion; S. cerevisiae fusion-defective mutant growth rescue, CellTiterGlo 48 h; Potency, µM (top dose mostly 46.1 µM), inactives show at the top dose growth rescue (activation), actives largely listed as activators; 320,000 compounds, 0.23% hits; also: % of control where 0% means no effect; nearly all actives have a fitted effect of over 45% in size
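Yeast fusion mutant, YPEG (non-fermentable carbon), compound, 48 h at 37C non-permissive; CellTiterGlo added, 10 min RT, luminescence read. Rescued growth = division inhibition.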
12-LOX inh: ALOX12 (human) lipoxygenase inhibition | AID 1671190 | Potency, µM (top dose mostly 108 µM), for inactives: top-dose activity change, negative = inhibition, usual class: inhibitors | purified 12hLO, xylenol orange hydroperoxide absorbance | 580,000 compounds, 1.1% hits | P18054; also: % is scaled to controls: 0 for no effect and ±100 for the full control effect
Target sequence (P18054 whole entry, looked up): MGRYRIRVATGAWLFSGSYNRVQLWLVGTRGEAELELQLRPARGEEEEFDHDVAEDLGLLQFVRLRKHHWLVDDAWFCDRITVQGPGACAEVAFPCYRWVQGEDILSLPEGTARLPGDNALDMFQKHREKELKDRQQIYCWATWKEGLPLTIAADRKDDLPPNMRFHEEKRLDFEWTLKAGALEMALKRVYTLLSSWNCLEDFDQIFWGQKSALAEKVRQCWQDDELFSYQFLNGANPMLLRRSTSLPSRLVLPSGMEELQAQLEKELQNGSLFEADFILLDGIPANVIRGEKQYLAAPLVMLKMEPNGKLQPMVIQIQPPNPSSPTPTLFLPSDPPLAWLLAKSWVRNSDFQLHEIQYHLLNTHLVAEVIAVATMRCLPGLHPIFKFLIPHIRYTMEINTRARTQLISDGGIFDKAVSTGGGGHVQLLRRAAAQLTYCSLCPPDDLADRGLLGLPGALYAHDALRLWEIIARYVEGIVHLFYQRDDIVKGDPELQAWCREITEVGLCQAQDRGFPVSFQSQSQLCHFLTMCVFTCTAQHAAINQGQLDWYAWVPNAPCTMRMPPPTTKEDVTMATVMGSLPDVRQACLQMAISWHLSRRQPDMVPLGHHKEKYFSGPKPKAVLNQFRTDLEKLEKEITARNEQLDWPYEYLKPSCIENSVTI
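Hydroperoxide product was detected by ferrous iron/xylenol orange as the 573 to 405 nm absorbance ratio. Arachidonic acid at 40 uM (final) was turned over for 30 min at room temperature by 150 nM human 12hLO, pH 7.0 Hepes buffer, after 15 min compound preincubation.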
Numbers without * were called inactive; i = inactive; ? = inconclusive; . = no result shown; [ ] = another dose, or the depositor's remark. Unless noted, calls follow the shape of the dose curve; as a rule, active = well fitted curve in the direction sought with a large enough effect; inconclusive = small, poorly fitted or top-dose-only effect, or another doubt; inactive = no such curve, though single readings can be large; an effect the other way counts as inactive or inconclusive. Potency is read from the fitted curve at half-maximal effect.

SMILES	FUS yeast rescue	gsp agonist	gsp antag	Mito fusion yeast	12-LOX inh
COc1cc(/C=C/c2nc3ccccc3s2)cc(OC)c1OC	.	.	.	.	-11%
O=C(Nc1cccnc1)c1cc(Br)c(Br)s1	i	3%[15.4 µM]	-4%	6%	20µM*
N#C/C(=C/c1ccccc1)c1nc(-c2ccc3c(c2)-c2ccccc2C3)cs1	.	.	.	.	-11%
COC(=O)C1CCN(Cc2cc(=O)oc3ccc(Cl)cc23)CC1	.	.	.	.	16µM*
CCCCN(Cc1ccccc1)c1ccc(C(=O)O)cc1NS(=O)(=O)c1ccc(CC(C)C)cc1	.	.	.	.	14µM*
C#CCOCCOCCOCCNc1nc(N2CCN(C(=O)CCCCCCCCCCNC(=O)[C@H](CCC(=O)O)n3cc(CCCCCN)nn3)CC2)nc(N2CCN(C(=O)CCCCCCCCCCNC(=O)[C@@H]([C@H](C)O)n3cc(C)nn3)CC2)n1	13µM*	28%	9%	-10%	.
COc1ccc(CCN(C)C/C=C/c2ccccc2[N+](=O)[O-])cc1OC	i	-18%	-3%	-3%	0.89µM*
CC(Nc1cccc(N2CCCC2=O)c1)c1nc(C(C)(C)C)no1 (stereo not given)	.	.	.	.	154%
S=C(Nc1ccccn1)c1ccccn1	i	5%	9%	-7%	4.5µM*
O=C(NCCc1cccc(O)c1)Nc1ccc(F)cc1F	.	.	.	.	-26%
CNc1ccc(Br)cc(C(=O)/C=C/c2cccc(OC)c2OC)c1=O	i	-11%	12%	2%	?
CC(C)NC(=S)N/N=C/c1sc(N2CCCCC2)nc1-c1cccs1	i	0%	8%	-12%	35µM*
Cc1ccc(Nc2n[nH]c(=S)s2)cc1F	.	21%	-3%	.	40µM*
O=C(NC1CCCCC1)C(c1cccc2ccccc12)n1c(=O)c(-c2ccco2)nc2ccccc21 (stereo not given)	?	.	.	.	18µM*
Cc1ccc(S(=O)(=O)c2ccc(C)cc2)cc1	i	-40%	-10%	1%	3%
CCC(C)(C)NC(=O)C(c1ccccc1F)N(Cc1ccco1)C(=O)Cn1nnc2ccccc21 (stereo not given)	i	15%	-6%	10µM*	311%
O=Cc1cccc2c1OCCO2	.	.	.	.	7.1µM*
O=C(NCCCCCCNC(=O)C1CC1)C1CC1	.	.	.	.	-4%
COc1cc(NC(=O)C[C@H]2NC(=O)c3ccccc3NC2=O)ccc1-n1nc(C)cc1C	.	.	.	.	63%
CN1CCN(C(=O)CN(Cc2ccc(Cl)cc2Cl)S(=O)(=O)c2ccccc2)CC1	.	.	.	.	8%
O=C(O)c1cccc(N/N=C/c2ccc(F)c(F)c2)c1	i	-15%[15.4 µM]	6%	2%	?
Cc1ccc(F)cc1S(=O)(=O)N1CC(C(=O)NC2CCCCC2)C2(CCOCC2)C1 (stereo not given)	.	.	.	.	33%
Cc1ccc(S(=O)(=O)NCC2CN(S(=O)(=O)c3ccc(C)cc3)c3ccccc3C(=O)N2c2ccc(F)cc2)cc1 (stereo not given)	18µM*	.	.	.	.
O=C(Nc1ccc2c(c1)OCO2)c1ccc(Cl)cc1Cl	i	-19%	-8%	-4%	-59%
Clc1cccc(N/N=C/c2ccc(N3CCOCC3)cc2)c1	.	9%	-3%	-8%	?
SMILES	FUS yeast rescue	gsp agonist	gsp antag	Mito fusion yeast	12-LOX inh
Cn1cc(C(=O)C(=O)NC2CCCCC2)c2ccccc21	i	26%	50µM*	1%	-4%
Cc1nc2sc3c(c2c(-c2ccc(Cl)cc2)c1C(N)=O)CCCC3	.	.	.	.	-21%
Cc1ccsc1/C=C/C(=O)c1ccc2ccccc2c1	.	.	.	.	4%
COc1cc(C2C(C(=O)c3cc4ccccc4o3)=C(O)C(=O)N2CCN2CCOCC2)ccc1OCCC(C)C (stereo not given)	28µM*	?	10%	-2%	?
CCCCn1c(Oc2cccc(C(=O)OC)c2)nc2c1c(=O)n(C)c(=O)n2C	i	.	.	-6%	4%
CNC(=O)c1ccc(CNc2nc(CCN)nc3sc(C)c(C)c23)o1	.	.	.	.	52%
COc1ccc(N2CCN(CC(O)COc3ccc(C(C)C)c(C)c3)CC2)cc1 (stereo not given)	i	.	.	.	16µM*
CCCn1nc(C(=O)Nc2cccc(Cl)c2C)c2ccccc2c1=O	.	.	.	.	10%
Cc1ccc(Cc2c(-c3ccccc3)nc3ccc(Br)cn23)cc1	i	40%	.	.	6.3µM*
COc1ccc(C)cc1NC(=O)c1cccc(-c2ccc(OC(C)=O)cc2)c1	i	6%[15.4 µM]	25µM*	?	-22%
COc1c(-c2ccc(O)c(O)c2)oc2cc(O)cc(O)c2c1=O	i	.	1%	0.63µM*	7.1µM*
Cc1sc(NC(=O)C2CCCC2)c(C#N)c1C	.	?	6%	4%	?
CSc1ncccc1C(=O)Nc1nc2ccc(Oc3ccccc3)cc2s1	i	12%	?	13µM*	-6%
N#Cc1c(-c2cccs2)nc(SCC(=O)c2cccs2)[nH]c1=O	i	?	-1%	-25%	10µM*
COc1ccc(Nc2cc(C)c3cc(C)ccc3n2)cc1	.	.	.	.	18µM*
COc1ccc(C(C)=O)cc1COC(=O)C12CC3CC(CC(C3)C1)C2	.	.	.	.	40%
O=C(NC1(C(F)(F)F)C(=O)Nc2c1c(=O)[nH]c(=O)n2-c1ccccc1)c1ccccc1 (stereo not given)	i	.	.	.	?
COc1cc(C2C(C(N)=O)=C(C)Nc3nc(SCc4ccccc4F)nn32)cc(OC)c1OC (stereo not given)	.	.	.	.	0%
COc1ccc(N2C(=O)N3[C@H](c4ccc(Cl)cc4)[C@@H]4C(=O)N(C5CCCCC5)C(=O)[C@@H]4[C@]3(C)C2=O)cc1	28µM*	24%	6%	5%	-20%
Cc1cc(C)nc(NC(=O)/C=C/c2ccccc2Cl)c1	.	-31%	-15%	25µM*	?
CCc1cc(=O)oc2cc3occ(C)c3cc12	i	4%	1%	4%	12%
